Assay outcomes: PubChem BioAssay, National Center for Advancing Translational Sciences (NCATS)
Shown are actives, neighbours in structure and some others; about 3.3% of the full set was active somewhere.
PI5P4Ka inh – PI5P4K alpha (human) kinase inhibition. P48426. PI5P4Kalpha enzyme, ADP-Glo luminescence, 60 min; stronger effect = lower value. max response, %. actives 1.2% (n = 330,000). AID 652105; active means max response of -50% or lower; inconclusive means between -30% and -50%; inactive means -30% or higher; further: value at the top dose of about 77 µM; on the % scale 0 is the no-effect control and ±100 the full control effect
Target sequence (P48426 whole entry, looked up): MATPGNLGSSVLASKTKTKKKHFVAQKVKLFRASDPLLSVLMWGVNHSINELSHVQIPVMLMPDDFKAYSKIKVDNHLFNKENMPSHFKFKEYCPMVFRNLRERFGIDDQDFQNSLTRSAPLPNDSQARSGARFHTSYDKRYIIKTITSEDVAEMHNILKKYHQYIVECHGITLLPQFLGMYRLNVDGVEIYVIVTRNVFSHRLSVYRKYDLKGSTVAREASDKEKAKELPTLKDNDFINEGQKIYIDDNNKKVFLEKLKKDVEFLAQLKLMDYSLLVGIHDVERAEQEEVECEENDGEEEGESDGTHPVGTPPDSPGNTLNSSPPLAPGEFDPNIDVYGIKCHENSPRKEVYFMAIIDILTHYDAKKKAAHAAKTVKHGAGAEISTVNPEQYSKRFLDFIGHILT
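Human PI5P4Kalpha with substrate in 0.038 M HEPES pH 7.4, 0.28 mM EGTA, 0.1% CHAPS, 5% DMSO; reaction started with 5 microM ATP (final), 60 min at room temperature. ADP formed read by ADP-Glo luminescence.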
LDHA inh – blocks human lactate dehydrogenase A | P00338 | activity change, % (values are at about 110 or 230 µM) | purified LDHA, NADH/diaphorase-resazurin fluorescence; stronger effect = lower value | actives 0.15% (n = 480,000); in the data active means activity change below about -30%; inconclusive means mostly about -25% to -30%;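 further: plate controls were DMSO wells for no effect and wells without enzyme for full effect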
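LDH5 2 nM; NADH 0.06 mM, pyruvate 0.2 mM; 200 mM Tris pH 7.4, EDTA, Tween-20; 5 min RT. Detection: diaphorase 0.133 mg/mL + resazurin 37 µM, fluorescence ex540/em590 at 0 and 20 min; normalized to enzyme-free and DMSO wells.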
D3 ag – D3 dopamine receptor (human) agonism; P35462; D3R DiscoveRx beta-arrestin cells, luminescence, 90 min; max activation, %; actives 0.58% (n = 410,000); in the data active means max activation above about 30%; further: 0% is about no effect
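Agonist-mode cell screen: cells plated at 1500/well and incubated overnight at 37 °C, then exposed to library compounds for 90 min at 37 °C. Detection reagent was added for 30–60 min at room temperature, and luminescence was read.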
PI4K2A inh – blocks human PI4K2A kinase activity; Q9BTU6; purified PI4K2A, ADP-Glo luminescence, 1 h; stronger effect = lower value; activity change, negative = inhibition, % at 76.9 µM; actives 0.13% (n = 420,000); in the data active means activity change below about -50%; inconclusive means mostly about -30% to -49%;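 further: -100% = wells without enzyme as full effect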
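ADP-Glo luminescence measured ADP generated by PI4K2A enzyme (4 ug/mL before mixing) with 1.2 mM PI substrate (pre-mix) and 300 microM ATP (pre-mix). Tris pH7.5 buffer with MgCl2, Triton X-100; 1 h reaction at ambient temperature.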
DRD3 antagonist – antagonists of human D3 dopamine receptor. P35462. D3R cells, DiscoveRx beta-arrestin luminescence, antagonist mode; stronger effect = lower value. max response, negative = inhibition, %. actives 2.5% (n = 360,000); in the data active means max response below about -50%; inconclusive means no clear call, values can overlap the other calls; further: on the % scale 0 is the no-effect control and ±100 the full control effect
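Cells expressing the human receptor were seeded at 1500 cells/well, incubated overnight at 37 degrees C in 5% CO2, then exposed to library compounds with dopamine controls for 90 minutes at 37 degrees C before luminescent detection.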
The depositor's hits bear a star; ? = inconclusive; . = no result shown.

SMILES	PI5P4Ka inh	LDHA inh	D3 ag	PI4K2A inh	DRD3 antagonist
Cc1ccc(C(=O)N[C@@H](C)CN2C3=NC[C@@H](Cc4ccccc4)N3C[C@H]2Cc2ccc(O)cc2)cc1Br	-2	1	-53	0	-70*
C[N+]1([O-])[C@@H]2CC[C@H]1CC(OC(=O)C(CO)c1ccccc1)C2 (some centres not stated)	.	.	-5	.	.
Cc1ccc(C(=O)N[C@@H](C)CN2C3=NC[C@H](Cc4ccccc4)N3C[C@H]2Cc2ccc(O)cc2)cc1Br	-18	2	-23	4	-27
CSc1ncc(/C=C2/C(=O)NC(=O)N(C3CCCCC3)C2=O)cn1	-57*	-2	-5	-12	18
CC(C)c1ccc(N2C(=O)NC(=O)/C(=C/c3cnc(-c4ccccc4)nc3)C2=O)cc1	-54*	-17	5	-12	4
COc1cc(/C=C2\C(=O)NC(=O)N(c3ccccc3)C2=O)c([N+](=O)[O-])cc1OC	-28	2	-2	-9	9
CC(C)CCNC(=O)c1c(N)n(Cc2ccc3c(c2)OCO3)c2nc3ccccc3nc12	.	10	35*	-2	22
CCCCNC(=O)c1c(N)n(CCCOC)c2nc3ccccc3nc12	.	27	21	-58*	17
CC(=O)O[C@H]1C(=O)[C@@]2(C)C([C@H](OC(=O)c3ccccc3)[C@]3(O)C[C@H](OC(=O)[C@H](O)[C@@H](NC(=O)Cc4ccccc4)c4ccccc4)C(C)=C1C3(C)C)[C@]1(OC(C)=O)CO[C@@H]1C[C@@H]2O (some centres not stated)	0	-1	-9	7	-50*
C=CCN1C(=O)/C(=C/c2cc(C)n(-c3cccnc3)c2C)C(=O)NC1=S	-67*	1	-17	-8	-11
CN1CCN(c2ccc(Cl)cc2N)CC1	-4	0	-1	4	-6
C[N+]1(C)C2CC[C@H]1CC(OC(=O)C(CO)c1ccccc1)C2 (some centres not stated)	1	-2	-6	-6	-67*
CC(=O)c1c(C)[nH]c(C(=O)C(C)NC(C)c2ccccc2F)c1C (configuration not stated)	.	5	.	.	.
COc1cc2c(cc1OC)C(C1c3cc4c(cc3CCN1C)OCO4)OC2=O (configuration not stated)	-5	-8	-6	-1	-11
C[C@@H]([C@@H](O)c1ccccc1)N(C)C(=O)Cc1ccccc1	0	-9	-3	0	6
COc1ccc(C(=O)C2CCCN(CCc3ccccc3)C2)cc1OC (configuration not stated)	2	0	-25	-2	-68*
Nc1ncnc2c1ncn2[C@@H]1O[C@H](COP(=O)(O)CP(=O)(O)O)[C@@H](O)[C@H]1O	-6	-7	-6	-54*	-10
C=C1C(=O)OC2C1CCC(C)C1(O)C=CC(=O)C21C (configuration not stated)	0	4	4	-6	22
CCn1ccnc1CN1CCCC(C(=O)c2cc(F)ccc2OC)C1 (configuration not stated)	1	-3	-14	5	-11
CC(=NCCN1CCCCC1)c1c(O)[nH]c(=O)[nH]c1=O	.	-14	-2	0	-53*
C=CCNC(=O)NC(=O)COC(=O)c1cn(C)c2ccccc12	.	3	.	.	.
O=C1NC(=O)N(Cc2ccccc2)C(=O)/C1=C\C=C\c1ccco1	-62*	0	-2	-23	-19
CN1C(=O)/C(=C/C=C/c2ccco2)C(=O)NC1=S	-90*	-1	4	-16	-21
Cc1nn(Cc2ccccc2)c(C)c1C=C1C(=O)NC(=S)NC1=O	-57*	-10	-6	-3	-13
CCN1CC=C(c2c[nH]c3ccccc23)CC1	0	-5	-13	5	-71*
SMILES	PI5P4Ka inh	LDHA inh	D3 ag	PI4K2A inh	DRD3 antagonist
COc1ccccc1N1CCN(Cc2c(F)cccc2Cl)CC1	-1	0	-3	1	0
CC(C)N1CCN(Cc2ccco2)CC1	.	16	.	.	.
CCOc1ccc(CN2CCCC(C(=O)c3ccccc3OC)C2)cc1 (configuration not stated)	9	0	-23	-10	-81*
CSc1ncc(/C=C2/C(=O)NC(=O)N(C)C2=O)cn1	?	0	7	-7	?
O=C(CN1CC=C(c2ccccc2)CC1)N(C1CCCCC1)C1CCS(=O)(=O)C1 (configuration not stated)	.	-3	.	.	.
COc1ccc(OC)c(N=Cc2c(O)[nH]c(=O)[nH]c2=O)c1	-56*	5	0	-4	19
CCCCN1C(=O)NC(=O)/C(=C/c2cnc(SC)nc2)C1=O	-85*	-3	-7	-25	0
CC(C)C[C@H]1C(=O)N2CCC[C@H]2[C@]2(O)O[C@](NC(=O)[C@@H]3C[C@@H]4c5cccc6[nH]cc(c56)C[C@H]4N(C)C3)(C(C)C)C(=O)N12	.	.	17	.	.
CC[C@H](C)/C=C(C)/C=C/C1=CC2=C(Cl)C(=O)[C@@](C)(OC(C)=O)C(=O)C2=CO1	-87*	0	2	?	10
COc1ccc(CNC(C)Cc2ccccc2)cc1 (configuration not stated)	.	3	.	.	.
COCCCNC(=O)c1c(NC(=O)c2ccco2)n(Cc2ccccc2)c2nc3ccccc3nc12	0	23	-13	-57*	-26
COc1ccc2[nH]c(C)c(CCNCc3cccc(C(F)(F)F)c3)c2c1	.	-4	.	.	.
CCN(CC)C(=O)c1ccc(NC(=O)c2cc(-c3ccco3)nc3ccccc23)cc1	.	18	.	.	.
CCNC(=O)NC(=O)C(C)N1CCN(C(=O)Cc2c[nH]c3ccccc23)CC1 (configuration not stated)	.	-2	.	.	.
CC(=O)N1CCC(N2CCCC(C(=O)c3cccc(Cl)c3)C2)CC1 (configuration not stated)	2	-10	129*	4	-12
CCc1ccc(C2SCC(=O)Nc3n[nH]c(C)c32)cc1 (configuration not stated)	.	0	.	.	.
CCCN1CCc2cccc3c2[C@H]1Cc1ccc(O)c(O)c1-3	?	17	4	-3	?
CCn1nc(-c2ccccc2)nc2c(=O)n(C)c(=O)nc1-2	-8	29	-14	-57*	?
CCOc1ccccc1NC(=O)N(Cc1ccc2c(c1)OCO2)C1CCN(Cc2ccccc2)CC1	.	1	.	.	.
CCOC(=O)C1=C(N)Oc2c(c(=O)oc3ccccc23)C12C(=O)Nc1ccc(Br)cc12 (configuration not stated)	.	17	.	.	.
COC(=O)C1=C(c2c(C)noc2C)C[C@@H]2CC[C@H]1N2C(=O)NC(C)C	21	1	0	-2	5
COC(=O)C1=C(c2c(C)noc2C)C[C@@H]2CC[C@H]1N2C(=O)N1CCCC1	-2	0	58*	6	6
O=C1C(=O)c2cccc3cccc1c23	-3	22	-18	9	-59*
CCOC(=O)c1cc2ccccc2n1C1CCN(Cc2ccccc2)CC1	-1	4	-15	-5	-116*
CC1=C(C(=O)OCc2ccccc2)C2(C(=O)Nc3ccccc32)C(C(=O)OC(C)(C)C)=C(N)O1 (configuration not stated)	.	7	.	.	.
Cc1cccc2nc(-c3ccccc3)c(-c3ccc(CN4CCC(n5c(=O)[nH]c6ccccc65)CC4)cc3)nc12	-4	0	-17	3	?
